Laboratory results reported in PubChem BioAssay (NCATS).
Records with an inconclusive call do not appear. A call without a number means that no potency is given here. Calls of active or inactive are those of the source. Unless noted, calls come from the whole dose curve; as a rule, active = well fitted curve in the direction sought with a large enough effect; inconclusive = small, poorly fitted or top-dose-only effect, or another doubt; inactive = no such curve, though single readings can be large; an effect the other way counts as inactive or inconclusive.

Assays:
[1] = A High-Content qHTS Against Drug Library for the Identification of Small Molecules that Inhibit DYT1 Early Onset Primary Dystonia-Associated Cell Pathology (AID 1645839; calls by dose curve; note: series mostly up to about 46 µM)
Outline: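 Cells were seeded and left for 24 h, then dosed with compound alongside tetracycline induction of mutant EGFP-TorsinA. They were incubated for 48 h, fixed in 4% paraformaldehyde, permeabilized and imaged for mislocalization (%pathology) and cell count.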

[2] = target: Cytochrome P450 2D6 (Homo sapiens) (UniProt P10635); test: Cytochrome P450 family 2 subfamily D member 6 (CYP2D6) small molecule antagonists: luciferase biochemical (cell-free) qHTS assay (AID 1645840; active = well fitted curve in the direction sought with a large enough effect in the repeat runs; an effect the other way counts as inactive or inconclusive; note: nearly all actives have a fitted effect of over 55% in size; note: potency is the fitted concentration of half-maximal effect)
Outline: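 P450-Glo CYP2D6 system: proluciferin substrate converted by enzyme to luciferin, read by luminescence proportional to activity. Enzyme-substrate mix with compound 10 min at room temperature, then NADPH regeneration 1 h before detection reagent.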

[3] = Primary qHTS for small molecule stabilizers of the endoplasmic reticulum resident proteome: Secreted ER Calcium Modulated Protein (SERCaMP) assay (AID 1508630)
Outline: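 The SH-SY5Y reporter protocol was run at 3 concentrations up to 38.3 uM (primary) or 11 concentrations (follow-up): 16 h compound, 100 nM thapsigargin for 4 h, then extracellular luciferase luminescence.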

Chain of Cytochrome P450 2D6 (Homo sapiens) (P10635 whole entry, looked up): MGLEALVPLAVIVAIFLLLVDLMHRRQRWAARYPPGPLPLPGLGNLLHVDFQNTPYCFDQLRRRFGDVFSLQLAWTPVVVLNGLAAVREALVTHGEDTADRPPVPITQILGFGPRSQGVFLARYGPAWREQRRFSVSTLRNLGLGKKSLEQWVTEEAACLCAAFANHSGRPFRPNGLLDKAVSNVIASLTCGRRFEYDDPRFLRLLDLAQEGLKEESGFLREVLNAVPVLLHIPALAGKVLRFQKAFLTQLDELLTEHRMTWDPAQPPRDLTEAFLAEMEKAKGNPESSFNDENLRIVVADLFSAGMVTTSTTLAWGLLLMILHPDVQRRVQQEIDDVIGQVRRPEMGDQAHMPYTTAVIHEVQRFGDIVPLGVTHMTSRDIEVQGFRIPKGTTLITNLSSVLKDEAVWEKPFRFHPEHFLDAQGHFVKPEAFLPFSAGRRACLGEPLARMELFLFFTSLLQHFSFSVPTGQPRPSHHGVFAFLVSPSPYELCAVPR

| Compound | Potency [1] | Potency [2] | Potency [3] |
| --- | --- | --- | --- |
| O=C(O)CCc1nc(-c2ccccc2)c(-c2ccccc2)o1 | inactive | inactive | – |
| O=C(O)CCC1CCC(c2cc(F)ccc2F)(S(=O)(=O)c2ccc(Cl)cc2)CC1 (configuration not stated) | – | inactive | inactive |
| N#C[C@H]1C[C@H]2C[C@@H]2N1C(=O)[C@@H](N)C12CC3CC(CC(O)(C3)C1)C2 | inactive | inactive | inactive |
| COc1cc2c(cc1OC)CN(CCc1ccc(NC(=O)c3cc(OC)c(OC)cc3NC(=O)c3cnc4ccccc4c3)cc1)CC2 | – | – | inactive |
| COc1ccc(-c2nc(N3CCOCC3)c3sc(CN(C)c4ncc(C(=O)NO)cn4)cc3n2)cn1 | – | – | inactive |
| COc1cc(N2CCC(N3CCN(C)CC3)CC2)ccc1Nc1ncnc(Nc2ccccc2S(=O)(=O)C(C)C)n1 | – | inactive | inactive |
| COc1ccc(-c2cc(=O)c3c(O)cc(O)cc3o2)cc1O | – | – | inactive |
| CC1(C)S[C@H]2[C@H](NC(=O)[C@@H](N)c3ccc(O)cc3)C(=O)N2[C@@H]1C(=O)O | – | – | inactive |
| Cc1[nH]c(C=C2C(=O)Nc3ccc(S(=O)(=O)Cc4c(Cl)cccc4Cl)cc32)c(C)c1C(=O)N1CCC[C@H]1CN1CCCC1 | – | – | inactive |
| CC(=O)CCCCn1c(=O)c2c(ncn2C)n(C)c1=O | inactive | inactive | inactive |
| COc1ccc2cc(-c3nc(-c4ccc(S(C)=O)cc4)[nH]c3-c3ccncc3)ccc2c1 (configuration not stated) | – | 3.38 µM (active) | – |
| O=C(Nc1ccccc1Br)N[C@@H]1CCN(c2ccc(C(F)(F)F)cn2)C1 | – | 15.1 µM (active) | inactive |
| COCCOC(=O)C1=C(C)NC2=C(C(=O)CC(c3ccccc3OC)C2)C1c1cccc(O)c1 (configuration not stated) | – | 10.7 µM (active) | inactive |
